Most compounds without a hit are left out; they make up all but 1.6% or so of the library.
PTPN22 act – increases human PTPN22 phosphatase activity; Q9Y2R2; recombinant LYP, DiFMUP fluorescence; 0 = plate median, 100 = signal doubled; activation, % at 2 µM; 96,000 compounds, 0.11% hits; AID 697;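 active = activation at 2 µM above a set limit, the mean plus 5 SD, cut at about 37% in these data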
sEH inhibitor – blocks human soluble epoxide hydrolase activity; recombinant human sEH enzymatic activity assay; inhibition, % at 2 µM; 91,000 compounds, 0.34% hits; AID 707; in the data active = inhibition above about 80%
Target sequence (P34913 whole entry, looked up): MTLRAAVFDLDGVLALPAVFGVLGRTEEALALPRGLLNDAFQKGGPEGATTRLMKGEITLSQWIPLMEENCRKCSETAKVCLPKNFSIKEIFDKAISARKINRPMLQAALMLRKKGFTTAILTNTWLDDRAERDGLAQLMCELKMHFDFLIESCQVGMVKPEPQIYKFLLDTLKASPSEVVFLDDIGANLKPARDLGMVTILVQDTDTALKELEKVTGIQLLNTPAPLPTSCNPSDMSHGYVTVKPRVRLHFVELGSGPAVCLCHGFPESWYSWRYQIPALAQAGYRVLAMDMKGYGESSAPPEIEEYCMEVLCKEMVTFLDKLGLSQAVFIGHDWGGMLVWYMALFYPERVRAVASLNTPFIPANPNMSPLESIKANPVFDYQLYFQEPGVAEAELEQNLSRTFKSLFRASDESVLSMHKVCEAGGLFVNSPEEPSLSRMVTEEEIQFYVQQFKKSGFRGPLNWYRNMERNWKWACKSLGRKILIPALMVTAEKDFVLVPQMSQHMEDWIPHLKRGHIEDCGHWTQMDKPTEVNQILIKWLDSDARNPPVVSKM
EphB4 antag – blocks human EphB4 binding to ephrin-B2; P54760; EphB4 LBD / TNYL-RAW-Alexa532 peptide, fluorescence polarization; inhibition, % at 7 µM; 97,000 compounds, 0.15% hits; AID 720;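 active = inhibition above the screen-wide mean inhibition plus 3 SD, cut at about 15% in these data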;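 also: 0% = DMSO wells and 100% = excess unlabeled TNYL-RAW peptide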
sEH activator – soluble epoxide hydrolase (human) activation | activation, % at 2 µM | P34913 | 91,000 compounds, 0.04% hits | purified human sEH enzymatic activity, activator screen; in the data active = activation above about 37%
PTPN22 inh 2 – LYP (human) phosphatase inhibition; recombinant LYP catalytic domain, DiFMUP fluorescence; inhibition, % at 2 µM; 96,000 compounds, 0.21% hits; AID 640;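 active = inhibition at 2 µM at or above a set limit, the screen mean plus 3 SD, cut at about 24% in these data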;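 also: 0% = DMSO with enzyme and 100% = enzyme fully blocked by orthovanadate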
PLAP act – activators of human placental alkaline phosphatase; P05187; purified PLAP enzyme, luminescent substrate read-out; hits give high values; activation fold at 20 µM; 96,000 compounds, 1.2% hits; AID 696; in the data active = activation fold above about 2
Starred values were filed as active, the others as inactive; . = no result given.

SMILES | PTPN22 act | sEH inhibitor | EphB4 antag | sEH activator | PTPN22 inh 2 | PLAP act
O=c1c(C(c2nnnn2C2CCCCC2)N2CCCCC2)coc2ccc(Cl)cc12 (stereo unspecified) | . | . | . | . | . | 1
CCc1ccc(NC(=O)CSc2nc3n[nH]c(C)c3c(=N)n2-c2cccc(OC)c2)cc1 | -8.6 | 2.1 | -1.6 | -0.9 | 6.2 | .
CCOC(=O)c1sc(NC(=O)C(CC)Sc2nc3ccccc3[nH]2)nc1C (stereo unspecified) | -24.0 | 5.1 | 1.6 | -2.7 | 25.3* | .
CN1C(=O)S/C(=C/c2cccnc2)C1=O | 4.6 | -6.8 | 18.5* | 8.7 | -1.4 | 1.4
CCOC(=O)c1c(-c2ccc(C)o2)csc1NC(=O)CN(C)CC(=O)Nc1ccc(C)cc1 | -12.3 | 16.4 | 2.4 | -17.1 | 11.1 | 2.2*
Cn1c(/C(C#N)=C(\O)CN2CCN(Cc3ccccc3)CC2)nc2ccccc21 | -1.6 | 3.4 | 6.5 | -0.4 | 0.6 | 2.5*
O=C(COc1cccc2ccccc12)NNC(=O)C1CCCO1 (stereo unspecified) | -1.6 | 1.3 | 0.7 | 1.4 | 5.0 | 2.2*
C(=C/c1ccnc2nc(SC/C=C/c3ccccc3)nn12)/c1ccccc1 | -30.7 | -1.6 | -4.2 | 3.6 | 33.4* | 1
O=C(/C=C/c1cccc([N+](=O)[O-])c1)NCCN1CCOCC1 | -1.9 | -13.9 | 17.0* | 11.6 | -0.5 | 1
CSCCC(/C(O)=C(\C#N)c1nc2ccccc2[nH]1)N1C(=O)c2ccccc2C1=O (stereo unspecified) | 0.5 | -3.2 | 1.7 | 4.5 | -3.6 | 2*
Cc1ccc(CNC(=O)CSc2nc3n[nH]c(C)c3c(=N)n2-c2cccc(C)c2)cc1 | -3.6 | 0.6 | -2.9 | 1.5 | 1.2 | 2.5*
CC(NC(=O)Cc1cccs1)C(c1cccs1)N1CCN(c2ccccc2F)CC1 (stereo unspecified) | -4.1 | . | 3.3 | . | 1.5 | 0.9
CCCOC(=O)c1ccc(Oc2cn[nH]c2-c2ccc(OC)cc2O)cc1 | 4.7 | 1.5 | -3.4 | -0.3 | -5.9 | 2.9*
C/C(CC(=O)Nc1ccc(N(C)C)cc1)=N\NC(=O)c1ccccn1 | 11.1 | -9.1 | -4.0 | 9.4 | -13.1 | 2*
COc1ccc(CNC(=O)CSc2ncnc3nc[nH]c23)cc1 | 1.7 | 4.5 | -11.1 | -4.4 | -3.2 | 0.8
C=C(C)COc1ccc(-c2[nH]ncc2-c2ccccc2OC)c(O)c1 | 1.0 | 15.7 | -1.3 | -14.3 | -1.6 | 2.5*
COc1ccc(S(=O)(=O)N2CCCN(S(=O)(=O)c3ccc(OC)cc3C)CC2)c(C)c1 | . | . | . | . | . | 1
Cc1ccc(NC(=S)NNC(=O)Cn2nc([N+](=O)[O-])cc2C)cc1 | -1.1 | 11.6 | -12.3 | -8.7 | 6.3 | 2*
CC(C)CN(CC(C)C)C(=O)CS(=O)(=O)Cc1ccccc1 | 8.7 | 19.8 | 0.8 | -18.8 | -11.8 | 1.4
CCOc1ccc(-c2n[nH]c(C)c2Oc2ccc(OC)cc2)c(O)c1 | 6.9 | 8.7 | -10.5 | -8.4 | -10.5 | .
CC(C)C(CCNC(=O)CN1C(=O)c2ccccc2C1=O)c1ccco1 (stereo unspecified) | -4.2 | 12.9 | -1.5 | -12.1 | 7.6 | 1
O=C(NC(C(=O)N/N=C/c1c2ccccc2cc2ccccc12)c1n[nH]c(=O)c2ccccc12)c1ccccc1 (stereo unspecified) | -18.4 | 1.9 | 4.8 | -4.6 | 19.8 | 1.2
Cc1sc2nc(SCC(=O)c3cc(C)n(CC4CCCO4)c3C)n(C(C)C)c(=O)c2c1C (stereo unspecified) | 29.5 | . | -6.9 | . | -34.0 | 1.4
COc1ccccc1CN(Cc1ccco1)S(=O)(=O)c1ccc(-n2cnnn2)c(OC)c1 | -6.4 | 5.4 | 6.6 | -7.2 | 2.1 | 0.7
Cc1occc1C(=O)NNC(=S)Nc1cccc([N+](=O)[O-])c1 | -2.2 | -21.3 | 7.5 | 19.2 | 5.7 | 2*
SMILES | PTPN22 act | sEH inhibitor | EphB4 antag | sEH activator | PTPN22 inh 2 | PLAP act
CCC(c1nnnn1CCc1ccccc1)N1CCN(c2ccc(OC)cc2)CC1 (stereo unspecified) | -1.8 | -3.0 | -8.7 | 5.1 | 5.0 | 1
CC(=O)NC1CC2CCCC(C1)N2C(=O)Nc1ccc(Cl)c(C(F)(F)F)c1 (stereo unspecified) | -5.8 | 87.4* | -6.3 | -87.5 | 2.9 | 1
O=C(Nc1ncc(Cc2ccccc2Cl)s1)C1CCCO1 (stereo unspecified) | 2.4 | 10.4 | 0.7 | -11.0 | -7.8 | .
COc1ccc(C(=O)Cn2c(C(=O)/C=C/c3ccccc3)nc3ccccc32)cc1 | 14.0 | -7.5 | 5.5 | 6.6 | -15.7 | 1.1
C=CCc1cccc2cc(C(=O)OCC(=O)c3ccccc3)c(=O)oc12 | -5.9 | -6.0 | 4.9 | 3.9 | 6.7 | 0.8
O=C(NC1CC1)C1CCN(Cc2cnn(-c3ccccc3)c2-n2cccc2)CC1 | 11.5 | 8.6 | 4.6 | -9.7 | -12.6 | 2*
O=C(N/N=C\c1ccc(Cl)s1)c1cccs1 | -4.5 | 94.4* | 7.7 | -94.5 | 4.2 | 0.9

Source: PubChem BioAssay (several laboratories)
